mHTT CaM bind – disrupts binding of mutant huntingtin to calmodulin; inhibition, % at 15 µM; actives 3.6% (n = 190,000); P42858; AID 1671202; AlphaScreen His-mHTT/GST-CaM binding, luminescence;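 further: 0% = both proteins with DMSO and 100% = one protein alone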
Pf apPOL block – Pf-apPOL DNA polymerase inhibition | Recombinant Pf-apPOL, molecular beacon fluorescence, 1.5 h | inhibition, % at 10 µM | actives 0.25% (n = 210,000) | AID 1794808
Starred values were filed as active, the others as inactive; nt = not tested or not shown; ! = a repeat was not active. Compounds with a hit are over-represented: about 3.6% of the library has one in this group of screens. No stated cut-off is given here; in the data, active means inhibition above about 50%; inactive means the rest.

SMILES | mHTT CaM bind | Pf apPOL block
COc1c(Cl)cc(Cl)cc1C1C(C#N)=C(N)Oc2n[nH]c(-c3cccs3)c21 (centres undefined) | 74* | 0
CCOc1ccc(NC(=O)CCC2CCCN(c3cc(NC4CC4)ncn3)C2)cc1 (centres undefined) | 16 | -7
O=c1/c(=C/c2ccccc2O)sc2n1CN(c1ccc(F)cc1)CN=2 | 36 | -1
Cc1onc(-c2c(Cl)cccc2Cl)c1C(=O)N1CCN(Cc2ccc3c(c2)OCO3)CC1 | 21 | -9
Cc1ccc(-n2nnc(C(=O)NCC(C)C)c2-c2ccncc2)cc1C | -4 | -3
COc1ccccc1-n1ccn2cc(-c3ccccc3C)nc2c1=O | -1 | -6
O=C(NCc1ccc(Cl)cc1)C1CCN(c2cnc3nccnc3c2)CC1 | -1 | 5
O=C(Nc1nccs1)C(c1ccccc1)n1cccc1 (centres undefined) | 35 | 5
CCOc1ccc(N=c2scc(-c3ccccc3)n2CCO)cc1 | 35 | -3
COCCCNC(=O)N1CCC2(CC1)Nc1cc(F)ccc1-n1cccc12 | 62* | 6
COc1ccc(O)c(CN2CCOCC2)c1 | -4 | -10
O=C(NCCc1csc2nc(-c3ccccc3F)nn12)c1cnn(-c2ccccc2)n1 | -14 | -8
Cc1ccc2c(c1)/C(=C/c1nc3ccccc3c(=O)n1-c1ccccc1[N+](=O)[O-])C(=O)N2 | 86* | 2
Cc1ccc(C(=O)Nc2ccc(Cl)c(Cl)c2)cc1 | -13 | 1
CC(C)(C)C(N)Cn1ccnc1 (centres undefined) | -5 | nt
N#Cc1c(C#N)c(N)n(N)c1N | 100* | nt
Cc1ccc(CN2C(=O)NC3(CCN(C(=O)c4cc(C)cc(C)c4)CC3)C2=O)cc1 | 1 | -6
Cn1cnnc1SC=CC(=O)c1ccc(F)cc1 | nt | -8
NC(=O)Cc1nc2ccccc2[nH]1 | -5 | 97*
CCNC(=O)c1nc(-c2ccncc2)cs1 | -9 | 0
CC(C)(C)C(O)CCNC(=O)C(=O)Nc1ccc2c(c1)OCCO2 (centres undefined) | -10 | 3
COc1ccc(NC(=O)NC(c2ccccc2)c2ccccc2)cc1OC | 62* | -5
COc1ccc(O)c(C(=O)C=Cc2ccc3c(c2)OCCO3)c1 | 61* | 6
CCN(CC)C(=O)CC[C@H]1CC[C@]2(CCCN(S(=O)(=O)c3ccccc3)C2)O1 | 98* | -6
O=C(N=c1sccn1Cc1ccccc1C(=O)N1CCCC1)c1ccccc1F | 3 | -8
SMILES | mHTT CaM bind | Pf apPOL block
COc1ccccc1-c1noc(C2CCCN2C(=O)Cc2cccc(F)c2)n1 (centres undefined) | -3 | -2
Cc1ccnc(NC(=O)c2cccc(Cl)c2)c1 | -12 | -6
O=C(NCC(F)(F)F)c1ccc(N2CCCC2)nn1 | -20 | -1
O=C(Cc1csc(NC(=O)c2ccco2)n1)NCc1cccs1 | -4 | 3
CCN(CC)Cc1cc(Cl)c2cccnc2c1O | 100* | 0
O=C(O)CCCN1C(=O)C(=O)C(=C(O)c2ccccc2)C1c1ccccc1F (centres undefined) | -1 | -7
O=C1C=CC2=C3c4cc(O)c(O)cc4CC3(O)COC2=C1O (centres undefined) | nt | 50*
COc1ccccc1CNC(=O)c1cnn2c(-c3ccccc3)ccnc12 | -6 | -4
COc1ccccc1OCC(=O)Nc1ccc(C)cc1Br | -17 | -6
COc1ccc(NC(=O)C2CCN(C(=O)c3ccc(F)cc3)CC2)c(OC)c1 | 3 | 3
N=c1sc2ccccc2n1-c1ccccc1 | nt | -13
CCC1=NN(C(=O)c2ccc(Br)cc2)C(O)(c2ccccc2)C1 (centres undefined) | 36 | 5
COc1ccccc1CCC(=O)N1CCc2c(c(-c3nc(C4CC4)no3)nn2C)C1 | 16 | 1
COc1cccc(NC2=CC(=O)CC(c3ccccc3)C2)c1 (centres undefined) | -3 | -17
CCc1ccc(C2=Cc3ccccc3C(CC(=O)C3CC3)N2c2ccc(-c3cncnc3)cc2)cc1 (centres undefined) | 100* | -2
CC(CCc1ccccc1)NC(=O)CC1CCN(C(=O)C2CCCCC2)CC1 (centres undefined) | 57* | 6
C[C@H](c1ccccc1)N1C[C@H](COCc2ccccc2)Oc2cc(N3CCC[C@@H]3CO)ccc2S1(=O)=O | 30 | -10
Nc1nc2n(n1)C(c1cccc([N+](=O)[O-])c1)CC(=O)N2 (centres undefined) | 13 | 5
CCNC(=O)c1cc(OC)c(OC)c(OC)c1 | -3 | -1
O=C(CSc1nncc2ccccc12)c1ccccc1 | 13 | -1
CN(C)S(=O)(=O)c1ccc(C(=O)NC(C)(C)CO)o1 | 100* | -3
O=C1OCCN1C(=O)[C@H]1[C@H](c2ccc([N+](=O)[O-])cc2)C(c2cccc(Cl)c2)=NN1c1ccc(Br)cc1 | 44 | 1
CC1CCCC2(C1)C(C#N)=C(SCC(=O)Nc1ccc(Br)cc1)NC(=O)C2C#N (centres undefined) | 73* | -2
Brc1cc2c(cc1[C@H]1Nc3ccccc3[C@H]3C=CC[C@H]31)OCO2 | nt | 6
O=C(CN1C(=O)CSc2ccccc21)NCc1ccccn1 | 24 | -20
SMILES | mHTT CaM bind | Pf apPOL block
Cc1ccc(S(=O)(=O)N2CCCC(C)(C(=O)NCc3ccc(F)cc3)C2)cc1 (centres undefined) | -2 | 0
O=S(=O)(NC1CCN(Cc2ccccc2)CC1)c1ccc2nc(-c3ccccc3)[nH]c2c1 | 87* | -12
COc1ccc(-c2cc(C(F)(F)F)nc(-n3cncn3)n2)cc1OC | 3 | 11
CCCOc1ccc(OCCSc2nc(N)cc(=O)[nH]2)cc1 | 0 | 3
O=C(c1cccc(OC(F)(F)F)c1)N1CCn2cnnc2C1 | -7 | 0
CCOc1cc(C(Nc2ccccn2)c2ccc3cccnc3c2O)ccc1O (centres undefined) | 100* | -12
CCC(=O)NC(c1ccccc1Cl)c1cc([N+](=O)[O-])c2cccnc2c1O (centres undefined) | 100* | -3
Fc1ccc(-c2csc(Nc3ccc(Oc4ccccc4)cc3)n2)cc1 | 48 | -2
N#CC1=C(N)C(C#N)(C#N)C(c2ccc(F)cc2)C2CCCC=C12 (centres undefined) | 29 | -9
c1ccc(Cn2c(-c3ccccc3)csc2=Nc2ccccc2)cc1 | -2 | nt
COc1ccc(-c2csc(=Nc3ccc(Cl)cc3)n2CCCO)cc1F | 76* | 0
Cc1cc(=O)n2c(-c3cccc(NC(=O)Cc4cccs4)c3)csc2n1 | 4 | -4
Cc1ccc(N2CCN(Cc3nc(C(=O)NC4CC4)co3)CC2)cc1 | 92* | 0
Cc1ccc(C(=O)N2CCC(c3nc(CCNC(=O)C(C)C)cs3)CC2)cc1C | 24 | -2
Cc1noc(-c2ccc(NC(=O)c3cn(C)nn3)cc2)n1 | -15 | -4
CC1(C)CC(=O)C2=C(C1)NC1=C(C(=O)c3ccccc31)C2c1ccc(O)cc1 (centres undefined) | 50 | -4
O=C(CC1CCN(C(=O)C2CCCCC2)CC1)NCCc1c[nH]c2ccc(Cl)cc12 | 100* | -3
Nc1ccccc1NCCOc1ccccc1 | 79* | 2
O=C(Cc1cccc(C(F)(F)F)c1)N1CCN(c2nnc3ccccn23)CC1 | 3 | 4

Screening results as filed in PubChem.
